# Screening data deposited in PubChem by National Center for Advancing Translational Sciences (NCATS).
# Tb PYK inh: blocks Trypanosoma brucei pyruvate kinase. Q57TT1. TbPYK enzyme, Kinase-Glo Plus ATP luminescence, 45 min. Potency, µM (titrated, usually from 76.8 µM), for inactives: at the highest dose activity, negative = inhibition, actives largely listed as inhibitors. 0.12% of 410,000 active. AID 624173; further: potency means the concentration at half of the fitted maximal effect; nearly all actives have a fitted effect of over 50% in size
#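 Glycolytic pyruvate kinase of T. brucei was incubated with substrate, test compound and 130 uM ADP for 45 minutes at room temperature. Luminescent Kinase-Glo Plus signal was measured after 10 minutes.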
# HCMV inh: blocks human cytomegalovirus replication; HFF cells, HCMV-luciferase reporter, 72 h; stronger effect = lower value; activity change, negative = inhibition, % at 57.5 µM; 4.5% of 410,000 active; AID 1259415; in the data active means activity change below about -60%; inconclusive means no clear call, values can overlap the other calls; inactive means above about -39%
#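 Human foreskin fibroblasts infected with luciferase-reporter HCMV at MOI 1 PFU/cell, compounds at two doses. Luciferase measured 72 h post infection; normalized to buffer-only basal and Salinomycin (10uM) controls.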
# FMDV inh: antivirals against foot and mouth disease virus. AID 1159524. Potency, µM (series often up to 57.9 µM), inactives show at the top dose activity change, negative = inhibition, most hits filed as inhibitors. 1.2% of 410,000 active. FMDV antiviral cell-based qHTS; calls by dose curve; tested in HEK293T cells; further: read-out not given here; potency means the concentration at half of the fitted maximal effect; nearly all actives have a fitted effect of over 45% in size
# Giardia FBPA inh: Giardia lamblia aldolase inhibition; Potency, µM (series often up to 59.6 µM), without a hit: at the highest dose activity, negative = inhibition, hits mostly inhibitors; purified Giardia FBPA; 0.71% of 290,000 active; A8B2U2; further: potency means the concentration at half of the fitted maximal effect; nearly all actives have a fitted effect of over 55% in size
# Target sequence (A8B2U2 whole entry, looked up): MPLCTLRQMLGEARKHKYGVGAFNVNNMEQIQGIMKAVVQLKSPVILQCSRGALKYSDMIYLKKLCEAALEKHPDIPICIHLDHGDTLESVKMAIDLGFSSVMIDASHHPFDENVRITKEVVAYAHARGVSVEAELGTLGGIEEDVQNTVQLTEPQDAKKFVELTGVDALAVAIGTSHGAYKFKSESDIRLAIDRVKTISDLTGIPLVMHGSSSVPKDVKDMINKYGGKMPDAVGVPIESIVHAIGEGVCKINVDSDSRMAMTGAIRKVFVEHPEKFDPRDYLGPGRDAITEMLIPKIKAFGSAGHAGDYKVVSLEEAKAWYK
#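 Giardia FBPA (40 nM reagent) was preincubated 10 min at RT with compound (up to 57.5 uM final), then substrate plus GAPDH/TPI/NAD/arsenate coupling system with diaphorase/resazurin was added; resorufin fluorescence (525/598 nm) was read after 20 min.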
# Sm TGR block: blocks Schistosoma mansoni thioredoxin glutathione reductase | Q962Y6 | purified TGR, DTNB reduction, TNB absorbance 405 nm | Potency, µM (highest dose often 114 µM), for inactives: top-dose activity change, negative = inhibition, hits mostly inhibitors | 3% of 360,000 active; further: potency means the concentration at half of the fitted maximal effect; nearly all actives have a fitted effect of over 60% in size
#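 TGR 20 nM + NADPH 100 uM (dispensed conc.), cpd preinc 15 min RT; start with NADPH (500 uM addition) then DTNB (15 mM addition). Kinetic TNB absorbance, 405 nm filter. Four-parameter Hill fit across titration.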
# RE007 growth inh: less growth of the S. pombe RE007 Vpr strain | S. pombe RE007 Vpr strain, BacTiter-Glo ATP luminescence, 24 h | Potency, µM (titrated, usually from 92.2 µM), without a hit: at the highest dose activity change, negative = less growth, actives largely listed as inhibitors | 0.21% of 360,000 active; active means well fitted falling curve with a large enough effect; inconclusive means small, poorly fitted or top-dose-only effect; inactive means no such curve, though single readings can be large or run the other way; further: potency means the concentration at half of the fitted maximal effect; nearly all actives have a fitted effect of over 50% in size
#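 Fission yeast strain RE007, carrying one chromosomally integrated HIV-1 vpr copy, was seeded at OD 0.01 in PMG+AL medium with 23 nL pinned compound. After 24 h at 30 °C and 99% humidity, viability was read by BacTiter-Glo luminescence.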
# Numbers without * were called inactive; ? = inconclusive; / = no result shown. Compounds with a hit are over-represented: about 7.7% of the library has one in this group of screens. Unless noted, the call rests on the fitted dose curve; in most records, active means well fitted curve in the direction sought with a large enough effect; inconclusive means small, poorly fitted or top-dose-only effect, or another doubt; inactive means no such curve, though single readings can be large; an effect the other way counts as inactive or inconclusive. On the % scale 0 is the no-effect control and ±100 the full control effect.
SMILES,Tb PYK inh,HCMV inh,FMDV inh,Giardia FBPA inh,Sm TGR block,RE007 growth inh
Cc1ccc2[nH]c(=O)c(C(c3nnnn3CC3CCCO3)N3CCOCC3)cc2c1 (stereo not given),-4%,23,24%,-1%,-3%,?
CC(=O)Nc1ccc(-c2csc(Nc3ccc(Cl)cn3)n2)cc1,4%,-61*,25µM*,-4%,-3%,6%
COc1cccc(N2CC(C(=O)Nc3nnc(SCC(=O)NCc4ccco4)s3)CC2=O)c1 (stereo not given),-1%,26,4%,-24%,50µM*,26%
O=c1c(-c2cc(F)cc(F)c2)nc2cncnc2n1C1CC1,/,/,-10%,9%,/,/
CCCCn1c(SCC(=O)Nc2cc(NC(=O)c3ccco3)ccc2C)nc2ccccc2c1=O,0%,-76*,-12%,6%,?,12%
CCCn1c(SCc2nc(-c3ccc(OC)c(OC)c3)no2)nnc1-c1ccccc1,1%,-15,-8%,/,5%,/
Cc1nn(-c2ccccc2Cl)c(Cl)c1/C=N/Nc1cccc(C(=O)O)c1,36%,151,7.1µM*,8%,-20%,5%
Cc1c(Cl)cccc1NC(=O)N1CCC(CN2CCOCC2)CC1,-1%,9,1%,/,-1%,/
COc1cc(O)ccc1C(C)=O,/,/,-16%,-2%,/,/
O=C(NNc1c(Cl)cccc1Cl)c1sccc1Cl,-24%,-75*,4%,8%,12%,1%
NC(Cc1ccc(C(F)(F)F)cc1)c1csc(Nc2nncc3ccccc23)n1 (stereo not given),-2%,-104*,-24%,/,/,-2%
COc1ccccc1NC(=O)CSc1nnc(NC(=O)C2CC2)s1,-1%,38,-12%,4%,-2%,-8%
COc1ccc2c(c1)[C@@H](NCc1nccs1)[C@H](C)[C@@H](c1ccccc1)N2C(=O)NC(C)C,/,-9,/,/,/,/
Cc1c(C(=O)N2CCOc3ccc(Cl)cc3C2)sc2ncnc(NCCc3ccccn3)c12,/,/,-23%,/,/,/
CCOc1cc(C(c2c(C)[nH]n(-c3ccccc3)c2=O)c2c(C)[nH]n(-c3ccccc3)c2=O)ccc1O,0%,-105*,?,/,3.2µM*,/
Cc1cc(-c2n[nH]c(=S)n2/N=C/c2sccc2C)n[nH]1,7.1µM*,22,-9%,4%,-16%,2%
COc1ccc(Cn2c(C)c(C)c(C#N)c2NC(=O)Nc2cccc(C)c2)cc1,0%,-67*,13%,1%,-26%,-10%
CCC(=O)N1CCN(c2ccc(NC(=O)c3ccc([N+](=O)[O-])o3)cc2)CC1,-3%,-98*,1%,-19%,28µM*,-28%
O=C(NCCc1ccccc1)c1ccc2c(c1)CCN2S(=O)(=O)c1ccc(Cl)cc1,-8%,-15,-23%,/,-8%,/
c1cncc(-c2nc(NCCCn3ccnc3)c3ccccc3n2)c1,0%,-67*,-11%,7%,-2%,0%
CCC(C(=O)NCc1ccco1)N(C(=O)CNS(=O)(=O)c1ccc(F)cc1)c1ccccc1F (stereo not given),-2%,-17,26%,2%,45µM*,-7%
CC(C)CCCN1C(N(C)C)=NC[C@@H]1Cc1ccccc1,1%,-6,-27%,/,-5%,-7%
Oc1c(Cl)cc(CN2CCCCC2)c2cccnc12,/,/,/,?,4.5µM*,/
Cc1ccccc1CSCC(=O)c1c(N)n(CC(C)C)c(=O)n(C)c1=O,-1%,-22,?,1%,-2%,0%
Cc1cc(/C=C2/SC(=S)N(c3cccc(Cl)c3)C2=O)c(C)n1-c1cccnc1,3%,-93*,?,/,/,-8%
CCN1c2ccccc2-c2nc(SCC(=O)Nc3c(C)cc(C)cc3C)ncc2S1(=O)=O,1%,-14,8%,/,7%,/
CCOc1ccccc1OCCCC(=O)Nc1sccc1C(N)=O,-4%,-61*,-5%,-9%,-2%,2%
S=C(NCCc1ccccc1)Nc1ccc(Br)cc1,-10%,-75*,29%,-1%,-14%,-15%
